# CRE-bla Fsk – CRE-bla signaling modulation under forskolin stimulation; Potency, µM (titrated, usually from 38.2 µM), for the others: at the top dose activity change, negative = inhibition, hits mostly activators; CHO CRE-bla reporter (cAMP response element driving beta-lactamase), forskolin EC10, beta-lactamase ratio; actives 2.5% (n = 71,000); active = well fitted activation curve with a large enough effect in the signal ratio, with a control signal flat, not every such curve was filed as active; inconclusive = small, poorly fitted or top-dose-only effect, or effect the other way, or a change in a side signal; the % refers to the signal ratio; also: % of control where 0% means no effect
#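 Using CellSensor CRE-bla CHO cells in Opti-MEM with 0.5% dialyzed FBS, compounds were titrated with EC10 NKH 477 for 3 h at 37 °C. CCF4 ratio (460/530 nm) gave %Activity; AC50 derived.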
# Imprint erasure – genomic imprint erasure induction. mouse ES Peg3-LacZ reporter, beta-gal luminescence, 40 h. Potency, µM (highest dose often 60.7 µM), for the others: top-dose activity change, positive = activation, usual class: activators. actives 0.02% (n = 110,000)
#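 Readout: BetaGlo luminescence (5 min, room temp) for LacZ from the normally silent maternal Peg3 allele in female Peg3LacZ-Neo ES cells. Cells 300/well, 40 h, 37C, 5% CO2. Data normalized per plate to negative controls.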
# p53ts 39C kill – cytotoxicity in p53ts cells at nonpermissive temperature | H1299-p53A138V viability at 39C, ATP luminescence, 24 h | Potency, µM (series often up to 46.1 µM), for inactives: at the highest dose activity change, negative = cell killing, most hits filed as cytotoxic | actives 1.5% (n = 130,000); also: % is scaled to controls: 0 for no effect and ±100 for the full control effect; nearly all actives have a fitted effect of over 55% in size
# p53ts 32C kill – p53ts cell cytotoxicity, permissive temperature. H1299-p53A138V at 32C, ATP luminescence viability, 24 h. Potency, µM (titrated, usually from 46.1 µM), inactives show at the top dose activity change, negative = cytotoxicity, usual class: cytotoxic. actives 0.93% (n = 130,000);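 also: 0% = DMSO and -100% = full killing by reference compound; nearly all actives have a fitted effect of over 55% in size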
#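 Viability by ATPlite luminescence after 24 h compound treatment (up to 46 uM) at the permissive 32C. Cells are H1299 carrying p53 A138V. Scale runs from DMSO basal to 100 uM tamoxifen as full kill; AC50 from Hill fits.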
# IkB sig inh – suppresses IkB signaling in ABC-DLBCL reporter cells; ABC-DLBCL IkBa-CBG/CBR dual luciferase ratio, 4 h; response scale: scaled: untreated 0%, proteasome inhibitor 100%; actives 0.04% (n = 110,000); Potency, µM (titrated, usually from 57.1 µM), for the others: at the highest dose IkBa stabilization activation; active = well fitted curve in the direction sought with a large enough effect in the signal ratio, not every such curve was filed as active; inconclusive = small, poorly fitted or top-dose-only effect, or a change in a side signal; the % refers to the signal ratio;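 also: the direction sought is a rising ratio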
#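 Curves were fitted separately to fusion (green), unfused (red) and ratio luminescence, then classed by r2, magnitude and activity. Cells: OCI-Ly3, 4 h compound plus doxycycline at 37C; 10 uM MG-132 defined full response.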
# Numbers without * were called inactive; ? = inconclusive; . = no result given; ! = not confirmed by another sample; [ ] = remark or other dose. An excerpt weighted towards active compounds, which were near 3% of everything screened. Unless noted, calls follow the shape of the dose curve; as a rule, active = well fitted curve in the direction sought with a large enough effect; inconclusive = small, poorly fitted or top-dose-only effect, or another doubt; inactive = no such curve, though single readings can be large; an effect the other way counts as inactive or inconclusive. Potency is read from the fitted curve at half-maximal effect.
SMILES,CRE-bla Fsk,Imprint erasure,p53ts 39C kill,p53ts 32C kill,IkB sig inh
CCn1c(SCc2ccc(C(=O)OC)o2)nc2sc3c(c2c1=O)CCCC3,?,-2%,-23%,-22%,2%
CN(C)C(=O)c1ccc(-c2cc(-n3ccnc3)ncn2)cc1,1%,?,2%,8%,-2%[11.4 µM]
Cc1ccc(NC(=O)c2nnn(Cc3cccc(C(F)(F)F)c3)c2N)c(C)c1,.,-15%[10.9 µM],-3%,-4%,?
COc1ccc2nc(-c3ccc(N)cc3)[nH]c2c1,.,.,?,16µM*,.
COc1ccc(-c2cc(C(=O)N3CCN(c4ccccn4)CC3)c3ccccc3n2)cc1,?,-21%,13µM*,13µM*,?
CCOC(=O)c1c(NC(=O)c2nn(CC)cc2Br)c(C#N)cn1-c1ccccc1,2.5µM*,-11%,3%,1%,?
COc1c(C)cccc1C(=O)Nc1ccc(Cl)c(-c2nc3cc(C)ccc3o2)c1,.,?,-2%,-6%,-3%
CCOc1ccc(-c2cc(C(=O)N3CCN(c4ccccn4)CC3)c3ccccc3n2)cc1,-3%,-17%,?,2.5µM*,2%
CN(Cc1ccccc1)c1nc2c(c(=O)[nH]c(=O)n2C)n1C,12%,-1%,9%,-2%,0%
c1csc(CNc2ccnc(-c3ccc4c(c3)OCO4)n2)c1,?,-14%,10µM*,13µM*,2%[11.4 µM]
O=C1c2[nH]nc(-c3ccccc3O)c2C(c2ccc(Cl)cc2)N1CCc1ccccc1 (centres undefined),.,9%[10.9 µM],?,20µM*,?
COc1ccc(CCNc2oc(COc3cccc(C)c3)nc2C#N)cc1OC,.,14%[10.9 µM],-5%,4%,?
COc1cccc(Nc2cc(C)nc3nc(-c4ccc(Cl)cc4)nn23)c1,.,6%[10.9 µM],-9%,3%,11%
Cc1csc2nc(CCNS(=O)(=O)c3ccc(F)cc3)cn12,.,14%[10.9 µM],-19%,5%,1%
COc1ccc(CN(C)S(=O)(=O)c2nnc(NC(=O)C(C)C)s2)cc1OC,.,-1%[10.9 µM],16%,4%,-2%
O=C(Nc1ccc2oc(-c3cc(Br)ccc3Cl)nc2c1)c1cc2ccccc2o1,.,-2%[10.9 µM],5µM*,?,-1%
COc1ccc(C)cc1Nc1nc(N)c2cc(OC)c(OC)cc2n1,.,8%[10.9 µM],20µM*,20µM*,?
CN1CCc2c(sc3c2C(=O)NC(c2cccs2)N3)C1 (centres undefined),13µM*,3%,-16%,-14%,2%
COc1cccc(-c2nn(C)c3sc(C(=O)N4CCN(c5cccc(C(F)(F)F)c5)CC4)cc23)c1,.,?,12%,17%,-1%
Cc1nc(-c2ccc(Cl)cc2)sc1CCNC(=O)c1ccco1,.,-9%[10.9 µM],6%,-4%,3%
O=C(Nc1ccccc1C(F)(F)F)c1noc2c1CCCCC2,.,-9%[10.9 µM],13µM*,13µM*,3%
c1ccc(-c2noc(-c3ccc4c(c3)OCO4)n2)nc1,?,-92%,1µM*,0.63µM*,?
COc1ccc2nc(C)cc(Nc3ccc(Cl)c(Cl)c3)c2c1,.,-13%[10.9 µM],13µM*,?,?
COc1cccc(/C=C(\C#N)c2nc3ccc(C)cc3[nH]2)c1,.,-11%[10.9 µM],-17%,-26%,-2%
COc1ccccc1Nc1nn2c(=O)c3ccc(C(=O)NCCC4=CCCCC4)cc3nc2s1,.,-37%[10.9 µM],3.2µM*,5µM*,?
SMILES,CRE-bla Fsk,Imprint erasure,p53ts 39C kill,p53ts 32C kill,IkB sig inh
Cc1ccc(N2CC(C(=O)Nc3ccc(Br)cc3)CC2=O)cc1 (centres undefined),.,-7%[10.9 µM],-18%,2%,?
CCOC(=O)c1c(NC(=O)c2ccco2)sc(C(=O)N2CCCC2)c1C,13µM*,-8%,11%,3%,-4%
O=S(=O)(Nc1cccc(-c2ccc(N3CCCCCC3)nn2)c1)c1ccc(F)cc1,.,-9%[10.9 µM],-35%,?,-1%
CCOc1ccc(C(=O)Nc2ccc3c(c2)OCCO3)cc1Br,.,-13%[10.9 µM],10µM*,?,?
CSc1nc(NC(C)(C)C)nc(N2CCOCC2)n1,13µM*,-1%,6%,4%,6%
Cc1oc(C)c2c(=O)ccc3c(c12)OC(N)=C(C#N)C3c1ccccc1 (centres undefined),0.25µM*,-10%,9%,0%,?
O=C(O)c1ccc(NC(=O)c2cc3ccccc3o2)cc1,.,-41%[10.9 µM],10µM*,7.9µM*,?
COc1ccccc1N1C(=O)N(C(C)=O)C2C1Nc1ccccc1N2C (centres undefined),19%,-10%,?,?,24%
COc1ccc(NC(=O)c2cc3c(=O)n(Cc4cccnc4)ccc3nc2C)c(OC)c1,.,-8%[10.9 µM],-13%,-3%,-2%
COc1ccc(CCNC(=O)C(C)n2c(=O)cc(C(F)(F)F)c3c(C)nn(C)c32)cc1OC (centres undefined),.,-8%[10.9 µM],9%,0%,?
NCCCCCCNS(=O)(=O)c1ccc2c(Cl)cccc2c1,-12%,-17%,32µM*,17%,?
Cc1cc(NC(=O)CSc2nc(-c3cccs3)cc(C(F)(F)F)n2)no1,3.2µM*,-20%,-24%,3%,1%
COc1cc(C(=O)NC(c2ccccc2Cl)c2cc(Cl)c3cccnc3c2O)cc(OC)c1OC (centres undefined),.,-34%[10.9 µM],?,?,4%
Cc1nc2nncn2c(NCc2ccc(Cl)cc2)c1C,.,-16%[10.9 µM],-23%,?,?
CCCCOc1ccc(C(=O)O)cc1,?,-37%,12%,4%,1%
Cc1cc(O)cc(=O)n1Cc1ccco1,0%,1%,2%,0%,1%
COc1ccc(C2=C(Nc3ccc(C)cc3C)c3ccccc3C2=O)cc1,.,-5%[10.9 µM],-17%,17%,?
Cc1nnc2sc(-c3csc4c3CCCC4)nn12,10µM*,-22%,0%,-11%,3%
CCOC(=O)c1ccccc1NC(=O)CSc1nc2ccccc2o1,?,-70%,-17%,-4%,-2%
COc1ccc2c(=O)c3c(=O)n(Cc4ccco4)c(-c4ccc(C)cc4)nc3oc2c1,?,-16%,10%,24%,5%
CCCCCn1c(N)c(C#N)c2nc3ccccc3nc21,10µM*,-13%,-13%,1%,8%
Cc1sc2nc(CSc3nc4ccccc4c(=O)n3CCCN3CCOCC3)[nH]c(=O)c2c1C,2.5µM*,-11%,-13%,22%,-1%
Nn1c(CSc2nc3ccccc3o2)nnc1CSc1nc2ccccc2o1,-10%,7%,-2%,-11%,?
